# PMC7862700, “An all-to-all approach to the identification of sequence-specific readers for epigenetic DNA modifications on cytosine”
# Legend:
# Assay in all cases: DAPPL (digital affinity profiling via proximity ligation, sequencing); 10 mM Tris-HCl pH 7.5, 50 mM NaCl, 1 mM DTT, 4% glycerol, room temperature, 30 min; GST-TFs on glutathione beads, 16-mer random dsDNA library, 0.1% formaldehyde crosslink after washing; high values mean tight binding
# FEV = biological target: T1, FEV (Homo sapiens, UniProt Q99581 1-238); settings: protein: recombinant; tags: N-terminal GST; dsDNA, one strand shown
# T1 sequence: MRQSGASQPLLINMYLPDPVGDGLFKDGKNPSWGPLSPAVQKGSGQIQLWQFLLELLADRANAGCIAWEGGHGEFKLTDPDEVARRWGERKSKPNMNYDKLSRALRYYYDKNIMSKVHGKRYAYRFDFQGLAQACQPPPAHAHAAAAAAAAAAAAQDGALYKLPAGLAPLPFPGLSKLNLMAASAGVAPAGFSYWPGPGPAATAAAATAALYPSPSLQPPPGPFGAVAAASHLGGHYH
# Summary of the method: (§1)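 Human transcription factors carrying a GST fusion were produced in yeast, bound to glutathione beads, tagged with DNA barcodes and pooled together with a tag-only sample. Each pool was held with 200 nmole of a random double-stranded 16-mer DNA library in Tris/NaCl/DTT/glycerol buffer for 30 min at room temperature, then washed, crosslinked in 0.1% formaldehyde, proximity-ligated with BsaI/T4 ligase (1 h, 37 °C), PCR-amplified and sequenced on an Illumina NextSeq500. Binding signal is the read frequency of each hexamer for a given factor divided by its frequency in the tag-only sample.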
# ETV5 = ETV5 (Homo sapiens, UniProt P41161 1-510); settings: protein: recombinant; tags: N-terminal GST; dsDNA, one strand shown
# Summary of the method: as §1
# HSF1 = HSF1 (Homo sapiens, UniProt Q00613 1-529); settings: protein: recombinant; tags: N-terminal GST; chain copies: 3; dsDNA, one strand shown
# Summary of the method: as §1
# SPIC = biological target: T2, SPIC (Homo sapiens, UniProt Q8N5J4 1-248); settings: protein: recombinant; tags: N-terminal GST; dsDNA, one strand shown
# T2 sequence: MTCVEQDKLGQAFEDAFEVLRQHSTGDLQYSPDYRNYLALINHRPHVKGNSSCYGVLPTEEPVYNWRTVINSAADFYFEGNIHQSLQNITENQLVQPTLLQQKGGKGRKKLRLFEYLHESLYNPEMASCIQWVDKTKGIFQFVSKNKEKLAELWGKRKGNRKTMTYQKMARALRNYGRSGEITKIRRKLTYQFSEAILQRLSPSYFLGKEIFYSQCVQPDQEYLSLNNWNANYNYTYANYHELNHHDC
# Summary of the method: as §1
# ELF4 = ELF4 (Homo sapiens, UniProt Q99607 1-663); settings: protein: recombinant; tags: N-terminal GST; dsDNA, one strand shown
# Summary of the method: as §1
# ELK4 = biological target: T3, ELK4 (Homo sapiens, UniProt P28324-2 1-405); settings: protein: recombinant; tags: N-terminal GST; dsDNA, one strand shown
# T3 sequence: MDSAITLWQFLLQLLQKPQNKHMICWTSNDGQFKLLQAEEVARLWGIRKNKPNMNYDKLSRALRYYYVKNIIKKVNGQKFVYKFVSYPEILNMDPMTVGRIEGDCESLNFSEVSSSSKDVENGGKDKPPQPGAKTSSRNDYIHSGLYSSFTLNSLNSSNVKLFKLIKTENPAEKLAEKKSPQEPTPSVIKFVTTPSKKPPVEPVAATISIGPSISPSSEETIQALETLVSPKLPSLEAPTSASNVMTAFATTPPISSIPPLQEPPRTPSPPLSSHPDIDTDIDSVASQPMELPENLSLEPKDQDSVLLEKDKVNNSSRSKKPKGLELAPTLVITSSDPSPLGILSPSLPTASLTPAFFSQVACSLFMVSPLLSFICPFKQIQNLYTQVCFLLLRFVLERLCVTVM
# Summary of the method: as §1
# ETV2 = biological target: T4, ETV2 (Homo sapiens, UniProt O00321 1-342); settings: protein: recombinant; tags: N-terminal GST; dsDNA, one strand shown
# T4 sequence: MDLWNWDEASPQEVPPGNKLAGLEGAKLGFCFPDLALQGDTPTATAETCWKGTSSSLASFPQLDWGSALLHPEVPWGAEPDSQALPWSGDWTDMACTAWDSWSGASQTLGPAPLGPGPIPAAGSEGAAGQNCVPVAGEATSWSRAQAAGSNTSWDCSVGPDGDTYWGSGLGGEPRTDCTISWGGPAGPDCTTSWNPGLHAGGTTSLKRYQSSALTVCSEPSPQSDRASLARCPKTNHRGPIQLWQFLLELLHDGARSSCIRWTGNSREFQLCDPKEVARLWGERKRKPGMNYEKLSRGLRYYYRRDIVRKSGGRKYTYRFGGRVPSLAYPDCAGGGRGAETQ
# Summary of the method: as §1
# ELF3 = biological target: T5, ELF3 (Homo sapiens, UniProt P78545 1-371); settings: protein: recombinant; tags: N-terminal GST; dsDNA, one strand shown
# T5 sequence: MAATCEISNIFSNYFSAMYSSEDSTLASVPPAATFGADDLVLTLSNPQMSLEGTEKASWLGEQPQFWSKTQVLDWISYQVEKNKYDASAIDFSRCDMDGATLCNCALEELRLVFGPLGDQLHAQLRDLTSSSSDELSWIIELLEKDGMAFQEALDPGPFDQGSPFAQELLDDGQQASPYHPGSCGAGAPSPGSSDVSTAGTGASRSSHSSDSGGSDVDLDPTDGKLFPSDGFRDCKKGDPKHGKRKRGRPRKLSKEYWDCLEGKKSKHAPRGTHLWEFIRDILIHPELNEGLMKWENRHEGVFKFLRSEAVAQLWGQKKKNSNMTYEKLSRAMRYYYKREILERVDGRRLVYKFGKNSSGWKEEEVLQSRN
# Summary of the method: as §1
# ETV1 = ETV1 (Homo sapiens, UniProt P50549 1-477); settings: protein: recombinant; tags: N-terminal GST; dsDNA, one strand shown
# Summary of the method: as §1
# Chain of HSF1 (Q00613 whole entry): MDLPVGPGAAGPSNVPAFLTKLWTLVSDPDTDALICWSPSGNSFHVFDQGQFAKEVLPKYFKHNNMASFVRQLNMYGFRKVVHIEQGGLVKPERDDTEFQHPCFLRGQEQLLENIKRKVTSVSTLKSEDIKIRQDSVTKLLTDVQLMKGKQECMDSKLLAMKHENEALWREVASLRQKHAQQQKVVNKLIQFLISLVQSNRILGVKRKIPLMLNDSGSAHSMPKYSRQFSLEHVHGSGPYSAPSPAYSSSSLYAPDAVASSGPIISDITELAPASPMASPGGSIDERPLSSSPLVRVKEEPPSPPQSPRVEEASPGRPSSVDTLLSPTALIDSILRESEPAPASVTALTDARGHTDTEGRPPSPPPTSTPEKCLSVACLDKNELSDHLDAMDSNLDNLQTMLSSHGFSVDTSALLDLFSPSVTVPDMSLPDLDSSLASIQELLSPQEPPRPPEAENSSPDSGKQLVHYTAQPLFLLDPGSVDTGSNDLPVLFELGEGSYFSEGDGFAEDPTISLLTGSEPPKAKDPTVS
# Chain of ELF4 (Q99607 whole entry): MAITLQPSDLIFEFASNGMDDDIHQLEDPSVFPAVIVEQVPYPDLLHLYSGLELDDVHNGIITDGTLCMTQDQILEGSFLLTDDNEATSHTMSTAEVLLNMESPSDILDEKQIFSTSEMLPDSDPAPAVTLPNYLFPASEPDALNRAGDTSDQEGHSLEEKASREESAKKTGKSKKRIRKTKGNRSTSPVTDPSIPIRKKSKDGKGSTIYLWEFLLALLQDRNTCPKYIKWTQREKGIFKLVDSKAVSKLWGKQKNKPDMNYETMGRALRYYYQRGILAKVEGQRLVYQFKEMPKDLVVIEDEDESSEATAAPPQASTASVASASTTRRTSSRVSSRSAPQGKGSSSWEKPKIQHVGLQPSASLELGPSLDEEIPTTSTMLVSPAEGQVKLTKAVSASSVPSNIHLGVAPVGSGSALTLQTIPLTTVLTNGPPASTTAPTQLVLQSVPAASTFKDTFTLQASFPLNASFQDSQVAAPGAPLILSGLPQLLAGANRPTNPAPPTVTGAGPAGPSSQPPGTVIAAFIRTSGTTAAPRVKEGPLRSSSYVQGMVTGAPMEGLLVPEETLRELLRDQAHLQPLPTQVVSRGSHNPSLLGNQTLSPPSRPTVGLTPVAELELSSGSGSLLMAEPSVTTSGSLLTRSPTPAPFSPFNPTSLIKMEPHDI
# Chain of ETV5 (P41161 whole entry): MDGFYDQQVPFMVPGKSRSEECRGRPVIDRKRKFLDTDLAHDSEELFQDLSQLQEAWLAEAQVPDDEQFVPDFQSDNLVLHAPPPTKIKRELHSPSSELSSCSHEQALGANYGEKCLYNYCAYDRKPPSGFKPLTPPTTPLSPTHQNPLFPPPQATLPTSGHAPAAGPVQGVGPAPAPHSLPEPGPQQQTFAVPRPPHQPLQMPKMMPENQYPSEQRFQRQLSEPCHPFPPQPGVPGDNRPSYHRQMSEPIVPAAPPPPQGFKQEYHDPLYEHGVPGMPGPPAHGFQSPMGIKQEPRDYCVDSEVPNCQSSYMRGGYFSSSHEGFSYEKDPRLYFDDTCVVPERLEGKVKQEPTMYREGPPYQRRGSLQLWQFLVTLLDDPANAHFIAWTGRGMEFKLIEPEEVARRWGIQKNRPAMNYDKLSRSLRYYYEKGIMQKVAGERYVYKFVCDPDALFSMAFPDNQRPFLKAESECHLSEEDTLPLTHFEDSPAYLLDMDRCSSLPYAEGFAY
# Chain of ETV1 (P50549 whole entry): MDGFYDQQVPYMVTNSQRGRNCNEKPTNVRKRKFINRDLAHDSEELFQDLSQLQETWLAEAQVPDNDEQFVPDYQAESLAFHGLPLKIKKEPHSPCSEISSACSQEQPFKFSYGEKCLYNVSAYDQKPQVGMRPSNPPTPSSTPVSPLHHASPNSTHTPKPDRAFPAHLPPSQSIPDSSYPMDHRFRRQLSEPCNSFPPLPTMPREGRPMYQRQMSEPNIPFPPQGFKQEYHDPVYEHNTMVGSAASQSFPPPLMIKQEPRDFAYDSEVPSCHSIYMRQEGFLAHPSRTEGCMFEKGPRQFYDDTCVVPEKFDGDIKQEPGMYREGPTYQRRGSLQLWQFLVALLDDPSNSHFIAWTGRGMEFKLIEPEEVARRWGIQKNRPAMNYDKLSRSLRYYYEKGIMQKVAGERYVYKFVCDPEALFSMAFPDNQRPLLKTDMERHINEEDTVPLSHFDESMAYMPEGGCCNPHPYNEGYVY
sequence,measurement,setting,value
CCACGC,binding signal,FEV,"1.2 fold enrichment (6-mer frequency, TF over GST control)"
same,binding signal,ETV5,"1.15 fold enrichment (6-mer frequency, TF over GST control)"
same,binding signal,HSF1,"1.05 fold enrichment (6-mer frequency, TF over GST control)"
same,binding signal,SPIC,"1.14 fold enrichment (6-mer frequency, TF over GST control)"
same,binding signal,ELF4,"1.22 fold enrichment (6-mer frequency, TF over GST control)"
same,binding signal,ELK4,"1.19 fold enrichment (6-mer frequency, TF over GST control)"
same,binding signal,ETV2,"1.14 fold enrichment (6-mer frequency, TF over GST control)"
same,binding signal,ELF3,"1.24 fold enrichment (6-mer frequency, TF over GST control)"
same,binding signal,ETV1,"1.24 fold enrichment (6-mer frequency, TF over GST control)"
